# Source: PubChem (several laboratories)
# In the library only some 3% were active in any assay of this set; here they are far more common.
# Peg3 prom inh: Peg3 promoter-driven luciferase inhibitors, primary screen, cell-based, HeLa, luciferase luminescence | HeLa PEG-Prom luciferase reporter, overnight | inhibition, % at 20 µM | actives 1.7% (n = 360,000) | AID 588405, 2011;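 active = inhibition of at least 50% at 20 µM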
# LMP1 NFkB inh: EBV LMP1-driven NF-kappaB luciferase reporter inhibitors, primary screen, cell-based, luminescence, single point. LMP1-induced NF-kappaB luciferase reporter cells. AID 504558, 2011. inhibition, % at 12.5 µM. actives 0.69% (n = 350,000); in the data active = inhibition above about 41%;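 also: 0% = neutral control wells and 100% = reference inhibitor control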
# CF NFkB block: inhibitors of PAF-induced NF-kB signaling, primary screen, cell-based, GFP fluorescence, uHTS. KKLEB NF-kB-GFP reporter, GFP fluorescence overnight. inhibition, % at 5 µM. actives 0.86% (n = 360,000). AID 588850, 2011;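 active = at least 50% inhibition at 5 µM, scaled per plate between neutral and stimulator controls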;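 also: PAF is a Pseudomonas aeruginosa culture filtrate used as stimulus; plate controls were PAF-stimulated DMSO wells for no effect and unstimulated DMSO wells for full effect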
# TRPM1 prom inh: inhibitors of MITF-dependent TRPM1 promoter reporter, primary screen, cell-based, SK-MEL-5, single point, luciferase. SK-MEL-5 TRPM1 promoter luciferase, 24 h. inhibition, % at 12.5 µM. actives 0.83% (n = 330,000). AID 488899, 2010;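 active = mean inhibition across replicates of 60% or more, whatever share of single replicates reaches that level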
# KKLEB cytotox: cytotoxicity in KKLEB CF airway cells, primary screen, cytotoxicity control for CF NF-kB inhibitor project, cell-based, uHTS, fluorescence assay plates | KKLEB CF airway cells viability, ATPlite luminescence, overnight; active compounds read low; cells stimulated with P. aeruginosa culture filtrate | actives 0.36% (n = 360,000) | activity change (cytotoxicity), % at 5 µM | AID 602141, 2011;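 active = corrected activity change at or below -50% at 5 µM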
# HIF-2a block: HIF-2a reporter inhibitors, primary screen, luminescence, 786-0 RCC cells. 786-0 RCC cells HIF-2a reporter, luciferase luminescence, overnight. inhibition, % at 18.8 µM. actives 0.72% (n = 360,000). AID 624352, 2012;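 active = inhibition of the luminescence signal of 40% or more relative to plate controls, in a single-dose primary screen at 18.75 µM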
# CF NFkB conf: inhibitors of PAF-induced NF-kB signaling, retest, confirmation, cell-based, GFP fluorescence, single concentration. AID 602472, 2012. shares compounds with CF NFkB block. inhibition, % at 5 µM. KKLEB CF airway cells, overnight. actives 64% (n = 1,300); in the data active = inhibition above about 40%;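 also: stimulus PAF is a Pseudomonas aeruginosa filtrate and not platelet activating factor; plate controls were DMSO wells with stimulus for no effect and unstimulated DMSO wells for full effect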
# An asterisk follows results filed as active; nt = not tested or not shown; ! = not confirmed by another sample.
SMILES,Peg3 prom inh,LMP1 NFkB inh,CF NFkB block,TRPM1 prom inh,KKLEB cytotox,HIF-2a block,CF NFkB conf
Cc1cc(C)n2nc(C(=O)OCC(=O)Nc3cc(S(=O)(=O)N4CCOCC4)ccc3Cl)nc2n1,8,-6,6,nt,-2,11,nt
Cc1nc2c(=O)n(C)c(=O)n(C)c2nc1Cl,108*,-32,75*,43,9,39,-12
O=C1NC(=S)NC1(c1ccccc1)c1ccccc1,18,6,22,1,-8,18,nt
Cc1cc(NC(=O)C(Cl)Cl)cc2c1OCO2,19,-2,-20,6,3,7,nt
O=c1cc(-c2ccccc2Cl)oc2cc(O)cc(O)c12,-233,21,66*,-42,-1,-128,77*
CN(c1cccc(Cl)c1)S(=O)(=O)c1cccc(C(=O)Nc2nc3ccccc3[nH]2)c1,76*,30,80*,-9,-16,-147,47*
CCN(CC)CCN(C(=O)CCS(=O)(=O)c1ccccc1)c1nc2c(C)cc(C)cc2s1,57*,-19,73*,13,-29,23,70*
C(=N\Nc1nc(-c2ccccc2)cs1)/c1ccncc1,-239,-28,-24,-67,17,-236,nt
COc1ccc(NC(=O)c2ccc(Cl)nc2)cc1S(=O)(=O)N1CCOCC1,5,-4,3,7,-1,9,nt
CCc1nc(Cl)c(C#N)c2c1CCCC2,-19,18,55*,-8,0,28,75*
O=C1N(c2ccccc2C(F)(F)F)O[C@@]1(c1ccccc1)C1CCCCC1,57*,9,65*,19,-15,3,60*
Cc1ccc(S(=O)(=O)Nc2ccc3cc([N+](=O)[O-])ccc3c2[N+](=O)[O-])cc1,48,-4,50*,21,-24,-26,75*
Cc1c(C(=O)OC2CCCC2)[nH]c2c1C(=O)CC(c1ccco1)C2 (configuration not stated),-26,6,50*,25,-31,-47,82*
CCN1CCN(Cc2ccc(NC(=O)c3ccc(C)c(NC(=O)C(=O)c4c[nH]c5ccccc45)c3)cc2C(F)(F)F)CC1,97*,43*!,70*,82*,-10,11,71*
O=C(c1cc(COc2ccc3ncccc3c2)on1)N1CCC(O)CC1,-53,8,16,-7,-1,-81,nt
O=C(CSc1nnnn1-c1ccccc1)Nc1ccccc1,-1,4,-4,-3,2,-8,nt
O=C(Nc1c2c(nn1-c1ccccc1)CS(=O)(=O)C2)C1CC1,6,4,19,nt,-8,12,nt
COc1cccc(-c2cnc3c(NC=O)cc(-c4ccc(OC)cc4OC)cn23)c1,-11,nt,63*,nt,-40,-10,76*
NC(=O)N/N=C/c1c(Sc2nnnn2-c2ccccc2)nc2ccccn2c1=O,103*,17,71*,15,-38,3,72*
CCn1c(=O)cc(C(=O)OC)sc1=Nc1ccc(F)c(F)c1,65*,84*,50*,-18,-21,11,24
Cc1cc(/C=C(\C#N)C(=O)NCc2ccccc2)c(C)[nH]1,-16,-11,3,nt,-9,-61,nt
O=C(Oc1ccccc1C(=O)Nc1ccccc1)c1ccccc1Br,-94,10,62*,-4,-46,-116,-12
Brc1cccc(CSc2nnc(-c3ccncc3)o2)c1,-3,71*,59*,4,10,-9,69*
CC(C)C1C(=O)N(Cc2cn(Cc3ccco3)nn2)CCS(=O)(=O)N1Cc1ccc(-c2ccccc2)cc1 (configuration not stated),-8,4,32,nt,5,-19,nt
COc1ccc(C2=Nn3c(nnc3-c3ccncc3)SC2)cc1,5,23,72*,-15,-33,11,76*
SMILES,Peg3 prom inh,LMP1 NFkB inh,CF NFkB block,TRPM1 prom inh,KKLEB cytotox,HIF-2a block,CF NFkB conf
COC(=O)[C@@]12C[C@@H](CC(=O)NCC3CCCCC3)C(=O)N(Cc3cccc4ccccc34)C1=CCC(C)(C)C2,nt,nt,nt,nt,nt,-12,nt
O=C(N/N=C/c1cccs1)c1cncc(Br)c1,-20,6,-18,-1,-7,-10,nt
O=C(CSc1n[nH]c(-c2ccccn2)n1)Nc1ccc(F)cc1,32,12,-10,12,10,14,nt
CCN(CC)CCNC(=O)c1ccc(NC(=O)C2CCN(c3ncnc4sc(C)c(C)c34)CC2)cc1,80*,-2,55*,-31,-18,28,56*
CCCN1C(=O)/C(=C/c2ccncc2)SC1=S,-3,-1,10,9,1,11,nt
O=C(NCc1ccccc1)C1c2ccccc2OCC(=O)N1Cc1cccnc1 (configuration not stated),nt,nt,nt,nt,nt,2,nt
CC1(Cc2cccc(F)c2)C(=O)Nc2ccc(-c3cccnc3)cc21 (configuration not stated),20,nt,72*,nt,5,15,66*
COc1ccc(OC)c(NC(=O)c2cccc(NC(=O)c3ccco3)c2)c1,-16,12,-19,nt,6,-7,nt
C/C=C/COC(=O)c1[nH]c2c(c1C)C(=O)CC(c1ccc(N(C)C)cc1)C2 (configuration not stated),-40,6,25,-27,-26,-49,nt
O=C(COc1ccc(Cl)cc1)Nc1ncc([N+](=O)[O-])s1,-111,20,57*,-12,-49,-240,75*
COc1ccc(OC)c(C2CC(=O)c3c([nH]c(C(=O)OC(C)C)c3C)C2)c1 (configuration not stated),-30,11,61*,21,-12,-38,86*
O=C(Oc1cc2oc(=O)cc(-c3ccccc3)c2cc1Cl)C1CCCCC1,2,8,64*,-31,-17,-4,87*
CCC1=Nc2cc(C(=O)NCc3ccco3)ccc2Sc2ccc(C)cc21,4,20,52*,42,-28,35,80*
Cc1cc(C)cc(N2C(=O)CC(Sc3nnnn3-c3ccccc3)C2=O)c1 (configuration not stated),108*,3,57*,11,-17,-11,-1
C[C@H](c1ccccc1)N1C[C@H](COCc2ccccc2)Oc2cc(N3CC[C@@H](O)C3)ccc2S1(=O)=O,nt,nt,nt,nt,nt,8,nt
CCc1nc(Cl)c(C#N)c2c1CSC(C)(C)C2,4,8,58*,-7,-21,22,42*
C[C@@H]1CN([C@H](C)CO)S(=O)(=O)c2ccc(C#Cc3ccccc3F)cc2O[C@@H]1CN(C)C(=O)Cc1ccccc1,31,-3,26,nt,-10,28,nt
O=C(Nc1ccc(-c2nc3ccccc3o2)cc1)C1CCCO1 (configuration not stated),-142,-11,-12,-38,-9,-181,nt
CC1(C)O[C@@H]2C[C@H]3[C@@H]4C[C@H](F)C5=CC(=O)C=C[C@]5(C)[C@@]4(F)[C@@H](O)C[C@]3(C)[C@]2(C(=O)CO)O1,-8,5,73*,-17,25,21,25
